# In PubChem BioAssay AID1508602 (The Scripps Research Institute Molecular Screening Center, 2020):
# Several values for one entry are separate records, joined by “and”; a condition that tells them apart may be missing. Equal entries are not always repeated. Among all 650,000 compounds or so, about 6,800 (1%) were called active. No stated cut-off is given here; in the data, active means activation above about 4.9%; inactive means the rest. Many of the other results were omitted from the sample, so actives are more common in it than they were.
# Biological target: G-protein coupled receptor 151 (Homo sapiens) (UniProt Q8TDV0)
# Experiment: activators of human GPR151, primary screen, cell-based, PathHunter beta-arrestin, luminescence (AID 1508602);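 further: 0% = median of compound wells and 100% = cells with positive control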
# Details: PathHunter beta-arrestin GPR151 cells, at 11.2 µM, hits give high values
# G-protein coupled receptor 151 (Homo sapiens), sequence (Q8TDV0 whole entry, looked up): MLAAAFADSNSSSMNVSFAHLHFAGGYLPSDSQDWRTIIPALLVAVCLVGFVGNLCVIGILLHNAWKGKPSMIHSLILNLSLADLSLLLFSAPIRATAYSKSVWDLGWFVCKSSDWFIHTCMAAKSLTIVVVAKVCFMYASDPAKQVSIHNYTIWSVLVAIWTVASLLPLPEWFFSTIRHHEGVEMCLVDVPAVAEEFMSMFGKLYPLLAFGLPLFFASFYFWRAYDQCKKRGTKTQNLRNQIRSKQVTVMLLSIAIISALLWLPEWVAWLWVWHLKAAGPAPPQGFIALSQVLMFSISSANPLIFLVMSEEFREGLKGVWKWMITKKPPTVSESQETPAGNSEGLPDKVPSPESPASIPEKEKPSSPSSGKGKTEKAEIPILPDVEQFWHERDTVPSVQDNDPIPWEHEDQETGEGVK
row,Structure (SMILES),activation
1,O=C(CCC1=NS(=O)(=O)c2ccccc2N1)N1CCN(c2ccccc2)CC1,0.684% (inactive)
2,CCOc1ccc(NC(=O)Nc2ccc(N(C)C(C)=O)cc2)cc1,6.4% (active)
3,COc1ccc(/C=N/N=C2/NC(=O)CS2)c(OC)c1,-0.156% (inactive)
4,COc1cccc(-c2nc3cc(NC(=O)c4cncc(Br)c4)ccc3o2)c1,-0.0884% (inactive)
5,CCSc1nnc(NC(=O)CSc2nc3ccccc3[nH]2)s1,0.0173% (inactive)
6,O=C1CCC(CCC(=O)N2CCCC2)(Cc2cccc3ccccc23)N1 (centres undefined),0.278% (inactive)
7,CCOc1ccc(S(=O)(=O)N2CCN(c3ncccn3)CC2)c2cccnc12,3.78% (inactive)
8,COc1cccc(/C=N/NC(=O)CC23CC4CC(CC(C4)C2)C3)c1O,0.719% (inactive)
9,CCc1c(C(=O)N2CCN(c3cccc(Cl)c3)CC2)[nH]c(C)c1C(C)=O,4.26% (inactive)
10,COC(=O)c1c(NC(=O)c2ccc(Cl)c(Cl)c2)sc2c1CCCC2,0.167% (inactive)
11,CCN(CC)CCN1C(=O)C(=O)/C(=C(\O)c2ccc(Cl)cc2)C1c1ccc([N+](=O)[O-])cc1 (centres undefined),-0.703% (inactive)
12,COc1cccc(CC(=O)N2CCc3nc(COc4ccccc4)c4c(c3C2)CO[C@@H](C)C4)c1,4.35% (inactive)
13,Cc1ccc(C2=NC(c3cc(Br)ccc3F)NC(c3cc(Cl)ccc3O)C2)cc1 (centres undefined),10.7% (active)
14,Cc1cc(CN(C)Cc2ccc(OCC(O)CN(C)Cc3ccccc3)cc2)n[nH]1 (centres undefined),5.48% (active)
15,O=C1/C(=C\c2cccs2)SC(=S)N1Cc1ccco1,-0.646% (inactive)
16,CCc1ccc(CN2CCCC(CO)(Cc3cccc(OC)c3)C2)o1 (centres undefined),0.911% (inactive)
17,C=CCN1C(=O)CC(C(=O)OC)C12CCN(C1CCN(C(=O)OCC)CC1)CC2 (centres undefined),12.8% (active)
18,COCCN(C)Cc1ccc(OCC(O)CN(C)Cc2ccccc2)cc1 (centres undefined),2.19% (inactive)
19,CCOC(=O)c1oc2ccc(Br)cc2c1C,1.27% (inactive)
20,COc1ccc(-c2nc3cc(Cl)ccc3c(=O)o2)cc1OC,-0.243% (inactive)

row,Structure (SMILES),activation
1,CCc1cc2c(=O)c(-c3ccc4c(c3)OCO4)c(C)oc2cc1OC1OC(CO)C(O)C(O)C1O (centres undefined),0.749% (inactive)
2,Cc1ccc(C(C)(C)C)c(OCCN2CCNCC2)c1,0.932% (inactive)
3,COc1ccccc1C(=O)N/C(=C\c1ccc2c(c1)OCO2)C(N)=O,6.4% (active)
4,O=C(N1CCCCCC1)C12CC3CC(CC(C3)C1)C2,0.202% (inactive)
5,CC1CCN(CC(=O)Nc2ccc(Cl)cc2)CC1,-1.21% (inactive)
6,CCOc1ccc(NC(=O)COc2cccc(C)c2C)cc1,5.81% (active)
7,O=C(c1cn[nH]c1-c1ccc([N+](=O)[O-])cc1)N1CCOCC1,-0.121% (inactive)
8,CNC(=O)c1c(NC(=O)c2ccccc2F)sc2c1CCC(C(C)(C)C)C2 (centres undefined),2.94% (inactive)
9,CC(C)CC(C(=O)Nc1ccc([N+](=O)[O-])cc1)N1C(=O)c2ccccc2C1=O (centres undefined),2.66% (inactive)
10,Cc1ccc2nc3[nH]c4ccccc4c3nc2c1,-4.57% (inactive)
11,COc1ccc(C(=O)N2CCC(C(N)=O)CC2)cc1OC,1.14% (inactive)
12,Cc1ccc(N2C(=O)NC(NC(=O)c3cccs3)(C(F)(F)F)C2=O)cc1 (centres undefined),1.1% (inactive)
13,COc1ccccc1/C=C/CN1CCNC(=O)C1CC(=O)NC1CC1 (centres undefined),-1.56% (inactive)
14,CCCCNC(=O)C1CCC(=O)N1Cc1ccc(F)cc1 (centres undefined),1.65% (inactive)
15,Cc1ccccc1Nc1nnc(SCC(=O)N(C)C)s1,-2.99% (inactive)
16,CCN(CC)C(=O)C1CCCN(c2cc(NCCN(C(C)C)C(C)C)nc(N)n2)C1 (centres undefined),4.23% (inactive)
17,CCOC(=O)c1c(NC(=O)Cc2ccc([N+](=O)[O-])cc2)sc(C)c1C,-0.865% (inactive)
18,CCOC(=O)c1c(C)oc2c(Br)cc3oc(=O)c(C(=O)CC)cc3c12,-0.749% (inactive)
19,O=C(NNC(=S)NC(=O)c1ccccc1[N+](=O)[O-])c1ccc(O)cc1,-0.124% (inactive)
20,COC(=O)c1cc(NC(=O)COc2ccc([N+](=O)[O-])cc2)cc(C(=O)OC)c1,5.49% (active)

row,Structure (SMILES),activation
1,CCCOc1ccc(-c2ccc(-c3noc(-c4ccc(OCC)cc4)n3)cc2)cc1,-1.32% (inactive)
2,CN1CCC[C@@H]1CCOC(C)(c1ccccc1)c1ccc(Cl)cc1 (some centres undefined),-2.7% (inactive) and 3.67% (inactive)
3,CCOC(=O)c1ccc(NC(=O)CSc2nc(NCc3ccc(Cl)cc3)c3ccccc3n2)cc1,-0.895% (inactive)
4,COc1ccc(CNC(=O)NCc2ccsc2)cc1,-0.956% (inactive)
5,CCN(CC)S(=O)(=O)c1ccc(N2CCCC2)c(NC(=O)c2ccc([N+](=O)[O-])o2)c1,5.27% (active)
6,O=C1N[C@@H](Cc2ccccc2)C(=O)N2CCN(C(=O)c3ccc(OC(F)(F)F)cc3)C[C@H]12,-1.02% (inactive)
7,COc1ccc(C2/C(=C(\O)c3ccc(Br)cc3)C(=O)C(=O)N2c2nccs2)cc1OC (centres undefined),-0.318% (inactive)
8,CCOC(=O)C(C(=O)c1ccccc1)C1(O)C(=O)c2ccccc2C1=O (centres undefined),6.04% (active)
9,O=C(NNC(=O)C1CCCN(S(=O)(=O)c2cccc(Cl)c2)C1)C1CC1 (centres undefined),0.674% (inactive)
10,Cc1cccc(NC(=O)CSc2nc3[nH]ncc3c(=O)[nH]2)c1,5.01% (active)
11,CCOc1ccc(C(=O)Nc2ccccc2I)cc1[N+](=O)[O-],2.03% (inactive)
12,CCOC(=O)c1ccc2nc(NC(=O)CSc3nc4ccccc4[nH]3)sc2c1,7.06% (active)
13,CCOc1ccc(S(=O)(=O)c2c[nH]c3cc(OC)c(OC)cc3c2=O)cc1,0.157% (inactive)
14,Cc1ccc(NC(=O)c2c[nH]c(=O)[nH]c2=O)cc1S(=O)(=O)N1CCCCC1,-0.749% (inactive)
15,N#Cc1ccccc1OCC(=O)OCC(=O)Nc1ncc(Cl)cc1Cl,0.379% (inactive)
16,COCCNC(=O)c1cccc(-n2c(=S)[nH]c3cc(Cl)ccc3c2=O)c1,1.05% (inactive)
17,O=C(NNS(=O)(=O)c1ccc([N+](=O)[O-])cc1)Nc1cccc(C(F)(F)F)c1,0.535% (inactive)
18,O=C1N(CC2CCCCC2)CCN1c1ccc(C(F)(F)F)cn1,-0.812% (inactive)
19,Cc1cc(N2CCCC2)nc(N2CCN(C(=O)c3ccccc3Cl)CC2)n1,0.558% (inactive)
